The values that follow come from PubChem BioAssay (NCI).

This is part of a sample that, as a whole, favours compounds with a hit. Of some 83,000 tested, about 20% had one in any assay.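 How to read the values: 0–100, growth inhibition (40 = 60% inhibited); 0, no net growth; -100 to 0, cell death (-40 = 40% of starting cells died; -100 = all dead).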 A number with no mark means an inactive call. The source made the active and inactive calls. Rule for the calls: active = growth percent below 10; inactive = the rest.

Test systems include SR leukemia; RPMI-8226 leukemia; OVCAR-8 ovarian; OVCAR-5 ovarian; OVCAR-4 ovarian; SK-OV-3 ovarian; IGROV1 ovarian; OVCAR-3 ovarian; HS 578T breast; NCI/ADR-RES ovarian; T-47D breast; BT-549 breast; MDA-MB-435 melanoma; SW-620 colon; MCF7 breast; HCT-116 colon; HCC-2998 colon; KM12 colon.
Holding throughout (assay): NCI-60 one-dose screen, 48 h (100 = growth as untreated, 0 = no growth, -100 = all killed)
Conditions in all cases: 10 µM unless noted

As to `O=C(Nc1cc(Cl)cc(Cl)c1)Oc1c(Cl)c(Cl)c(Cl)c(Cl)c1Cl`, the growth was 64.5% in the assay with SR leukemia; 37% in the assay with RPMI-8226 leukemia; 78.1% with OVCAR-8 ovarian; 87.3% with OVCAR-5 ovarian; 82.4% in the assay on OVCAR-4 ovarian; 77.2% in the assay on SK-OV-3 ovarian. The growth in the assay on IGROV1 ovarian is 79.2%; in the assay on OVCAR-3 ovarian, 54.9%; in the assay on HS 578T breast it was 63.5%; with NCI/ADR-RES ovarian it was 77.5%; with T-47D breast, 77.5%; in the assay on BT-549 breast, 74.9%. For the same compound, the growth is 75.9% in the assay with MDA-MB-435 melanoma; 88.3% with SW-620 colon; 83% in the assay with MCF7 breast; 62.1% with HCT-116 colon; 93.4% in the assay on HCC-2998 colon; 83.3% with KM12 colon.
Consider `N#Cc1ccccc1-c1ccc(CN2C(=O)S/C(=C\c3ccc(Br)cc3)C2=O)cc1`, for which the growth in the assay on SR leukemia is 89.3%; with RPMI-8226 leukemia, 103%; with OVCAR-8 ovarian, 101%; in the assay on OVCAR-5 ovarian, 101%; in the assay with OVCAR-4 ovarian it was 90.2%; in the assay with SK-OV-3 ovarian, 94.3%. Further, the growth with IGROV1 ovarian is 98.3%; with OVCAR-3 ovarian it was 112%; in the assay on HS 578T breast, 92.3%; with NCI/ADR-RES ovarian, 94.1%; in the assay with T-47D breast, 85.3%; with BT-549 breast, 95.9%. Further, the growth is 94.5% in the assay with MDA-MB-435 melanoma; 103% in the assay on SW-620 colon; 95% with MCF7 breast; 105% in the assay with HCT-116 colon; 98.9% with HCC-2998 colon; 98.9% in the assay on KM12 colon.
Consider `COc1ccc(/C=C/C(c2cc(OC)c(OC)c(OC)c2)n2cncn2)cc1O` (stereo unspecified), for which the growth with SR leukemia was 5.67% (active); in the assay on RPMI-8226 leukemia it was 19.9%; with OVCAR-8 ovarian it was 16%; with OVCAR-5 ovarian it was 86.5%; in the assay on OVCAR-4 ovarian, 83.5%; in the assay with SK-OV-3 ovarian, 12.7%. Moreover, the growth with IGROV1 ovarian was 50.5%; with OVCAR-3 ovarian, 15.7%; with HS 578T breast, 28.5%; with NCI/ADR-RES ovarian it was 10.8%; in the assay on T-47D breast it was 34.4%; in the assay on BT-549 breast, 36.6%. Further, the growth in the assay on MDA-MB-435 melanoma was -33% (active); in the assay on SW-620 colon, 27.6%; in the assay on MCF7 breast, 21.2%; in the assay on HCT-116 colon, 10.5%; in the assay on HCC-2998 colon, 67.7%; in the assay with KM12 colon, 26.7%.
Turning to `COC(=O)/C=C1/SC(=Nc2ccc(F)cc2)N(CCc2c[nH]c3ccc(O)cc23)C1=O`, the growth with SR leukemia was -4.72% (active); with RPMI-8226 leukemia, 4.11% (active); in the assay on OVCAR-8 ovarian it was 26.1%; in the assay with OVCAR-5 ovarian, 76.3%; in the assay with OVCAR-4 ovarian it was 30.3%; with SK-OV-3 ovarian, 80.8%. In addition, the growth in the assay on IGROV1 ovarian was 24.6%; in the assay with OVCAR-3 ovarian it was 21.5%; in the assay on HS 578T breast it was 37.4%; in the assay on NCI/ADR-RES ovarian, 32.7%; with T-47D breast, 23.7%; in the assay with BT-549 breast it was 8.93% (active). For the same compound, the growth with MDA-MB-435 melanoma was 25.4%; in the assay on SW-620 colon, 53.7%; in the assay with MCF7 breast it was 17%; in the assay on HCT-116 colon, 23.1%; in the assay on HCC-2998 colon, 45.9%; with KM12 colon, 38.3%.
As for `COc1cc([C@@H](CCO)C[C@H](C)c2ccc3ccccc3c2)cc(OC)c1OC`, the growth in the assay on SR leukemia was 24.5%; with RPMI-8226 leukemia it was 22.6%; in the assay with OVCAR-8 ovarian, 43.5%; in the assay on OVCAR-5 ovarian, 70.2%; with OVCAR-4 ovarian it was 55.8%; with SK-OV-3 ovarian, 33.8%. The growth in the assay on IGROV1 ovarian is 51.2%; in the assay on OVCAR-3 ovarian it was 8.71% (active); in the assay on HS 578T breast, 22.2%; with NCI/ADR-RES ovarian, 16.5%; in the assay on T-47D breast it was 45.3%; in the assay on BT-549 breast, 26%. The growth is 2.44% (active) in the assay on MDA-MB-435 melanoma; 18.9% in the assay on SW-620 colon; 18.8% with MCF7 breast; 18.7% in the assay with HCT-116 colon; 56.1% in the assay with HCC-2998 colon; 26.3% in the assay on KM12 colon.
Regarding `COc1ccc(-c2cc(-c3cn(-c4cccc(Cl)c4)nc3-c3ccc(OC)cc3)on2)cc1`, the growth in the assay on SR leukemia was 68.4%; in the assay on RPMI-8226 leukemia, 88.3%; in the assay on OVCAR-8 ovarian, 93.7%; in the assay with OVCAR-5 ovarian, 111%; in the assay with OVCAR-4 ovarian it was 106%; in the assay on SK-OV-3 ovarian, 98%. Also, the growth with IGROV1 ovarian is 97.5%; in the assay with OVCAR-3 ovarian, 103%; in the assay with HS 578T breast, 96.3%; with NCI/ADR-RES ovarian, 100%; with T-47D breast it was 95%; with BT-549 breast, 121%. Further, the growth in the assay with MDA-MB-435 melanoma is 110%; with SW-620 colon, 106%; with MCF7 breast, 86.6%; in the assay on HCT-116 colon, 101%; with HCC-2998 colon, 101%; in the assay on KM12 colon, 92.5%.
Regarding `COc1cc(/C=C/c2cn[nH]c2-c2ccc(C)cc2)cc(OC)c1OC`, the growth was 12.3% with SR leukemia; 25.8% with RPMI-8226 leukemia; 32.8% with OVCAR-8 ovarian; 85% with OVCAR-5 ovarian; 78.5% in the assay on OVCAR-4 ovarian; 16.2% in the assay with SK-OV-3 ovarian. Further, the growth in the assay on IGROV1 ovarian was 51.9%; with OVCAR-3 ovarian, 15.5%; in the assay on HS 578T breast, 39.9%; in the assay with NCI/ADR-RES ovarian, 16.7%; in the assay on T-47D breast, 22.2%; in the assay with BT-549 breast, 32.9%. Further, the growth is -16.2% (active) in the assay on MDA-MB-435 melanoma; 19.7% in the assay with SW-620 colon; 13.1% in the assay with MCF7 breast; 11.7% in the assay on HCT-116 colon; 78.8% in the assay on HCC-2998 colon; 29.9% in the assay with KM12 colon.
